Records with an inconclusive call do not appear. Activity calls are given as the source filed them. Unless noted, calls come from the whole dose curve; as a rule, active = well fitted curve in the direction sought with a large enough effect in the repeat runs; inconclusive = weak or mixed curves; inactive = no such curve, though single readings can be large; an effect the other way counts as inactive or inconclusive.
How the values were obtained:
[1] = qHTS assay for small molecule agonists of the p53 signaling pathway (AID 651631; calls by dose curve; note: nearly all actives have a fitted effect of over 15% in size)
How it was run: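 Fluorescence intensity from cleaved LiveBLAzer B/G substrate (2 h, room temperature) served as the signal. Beforehand, HCT-116 reporter cells bearing p53 response elements were treated 16 h at 37 °C with DMSO-dissolved compounds.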

[2] = qHTS assay for small molecules that induce genotoxicity in human embryonic kidney cells expressing luciferase-tagged ATAD5 (AID 651632); note: nearly all actives have a fitted effect of over 15% in size
How it was run: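 HEK293T cells carrying a luciferase reporter tagged to ATAD5 were exposed to compound or DMSO vehicle for 16 hr at 37C, 5% CO2. Amplite was added, and after 30 min at room temperature luciferase activity was read as a marker of ATAD5 induction.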

[3] = qHTS assay for small molecule agonists of the p53 signaling pathway - cell viability (AID 651633; calls by dose curve;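 note: p53RE-bla HCT reporter cells with a stable beta-lactamase p53 reporter; nearly all actives have a fitted effect of over 30% in size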)
How it was run: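 p53RE-bla cells were treated with compound for 16 hours at 37 C. Cytotoxicity was then measured as CellTiter-Glo luminescence after 30 min at room temperature.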

[4] = qHTS assay for small molecules that induce genotoxicity in human embryonic kidney cells expressing luciferase-tagged ATAD5 - cell viability (AID 651634; calls by dose curve; note: nearly all actives have a fitted effect of over 25% in size)
How it was run: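 HEK293T cells expressing luciferase-tagged ATAD5 were exposed to compound or DMSO for 15.5 hr at 37C, 5% CO2. Viability was then read as live-cell protease activity by CellTiter-Fluor fluorescence after 30 min at 37C.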

[5] = qHTS assay for small molecule disruptors of the mitochondrial membrane potential - cell viability (AID 720634; calls by dose curve;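 note: human HepG2 liver cancer cells; nearly all actives have a fitted effect of over 20% in size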)
How it was run: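 HepG2 cells seeded overnight at 37 C, then exposed to compound or DMSO for 1 hr at 37 C, 5% CO2. m-MPI dye added, then CellTiter-Glo for 30 min at room temperature; viability read as ATP luminescence.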

[6] = qHTS assay for small molecule disruptors of the mitochondrial membrane potential (AID 720635)
How it was run: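 HepG2 cells exposed to compound 1 hr at 37C, then Mito-MPS dye 30 min. Ratio read of aggregate (540/590 nm) versus monomer (490/535 nm) fluorescence.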

[7] = qHTS assay to test for compound auto fluorescence at 590 nm (red) in HepG2 cells (AID 720674)
How it was run: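 HepG2 cells, 2,000 per well in MEM with 10% FBS, attached overnight at 37 C, then got 23 nL compound or DMSO. After 1 hr at 37 C, 5% CO2, red fluorescence was read at 540/590 nm against Rose Bengal sodium as reference.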

[8] = qHTS assay to test for compound auto fluorescence at 460 nm (blue) in HEK293 cells (AID 720678)
How it was run: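 HEK293, 2,000 cells/well, 10% dialyzed FBS; attach 4-5 hr 37C; pin compound or DMSO; o/n 37C/5% CO2; fluorescence 405/460 nm; triamterene-equivalent units.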

[9] = qHTS assay to test for compound auto fluorescence at 590 nm (red) in HEK293 cells (AID 720679)
How it was run: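 Intensity at 540nm excitation and 590nm emission is reported as Rose Bengal sodium-equivalent autofluorescence. Measurements followed overnight exposure (37C, 5% CO2) of HEK293 cells, 2,000 per well, to 23 nL compound.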

[10] = qHTS assay to test for compound auto fluorescence at 535 nm (green) in HEK293 cells (AID 720680)
[11] = qHTS assay to test for compound auto fluorescence at 460 nm (blue) in HEK293 cell free culture (AID 720681)
How it was run: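 Compounds were added to cell-free DMEM with 10% FBS and fluorescence read directly. The blue channel used 405 nm excitation and 460 nm emission, with triamterene as the reference fluorophore.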

[12] = qHTS assay to test for compound auto fluorescence at 535 nm (green) in HEK293 cell free culture (AID 720682)
How it was run: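 Intrinsic compound fluorescence is measured in culture medium containing 10% FBS, with excitation at 485 nm and detection at 535 nm, referenced to fluorescein.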

[13] = qHTS assay to test for compound auto fluorescence at 590 nm (red) in HEK293 cell free culture (AID 720683)
How it was run: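 Cell-free wells of DMEM with 10% FBS received compound, and intrinsic fluorescence was read at excitation/emission 540/590 nm. Values expressed as equivalence to Rose Bengal sodium.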

[14] = qHTS assay to test for compound auto fluorescence at 460 nm (blue) in HepG2 cell free culture (AID 720685)
How it was run: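 Compound (23 nL) or DMSO pinned into cell-free MEM with 10% FBS; blue fluorescence read at 405/460 nm excitation/emission, expressed as auto-fluorescence equivalency to triamterene.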

[15] = qHTS assay to test for compound auto fluorescence at 535 nm (green) in HepG2 cell free culture (AID 720686)
[16] = qHTS assay to test for compound auto fluorescence at 460 nm (blue) in HepG2 cells (AID 720687)
How it was run: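 HepG2 cells in MEM with 10% FBS, attached overnight at 37 C, were exposed to compound or DMSO for 1 hr at 37 C, 5% CO2. Blue fluorescence was read at 405/460 nm, with triamterene as reference fluorophore.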

[17] = target: Glucocorticoid receptor (Homo sapiens) (UniProt P04150); assay: qHTS assay to identify small molecule agonists of the glucocorticoid receptor (GR) signaling pathway (AID 720691; active = well fitted activation curve with a large enough effect in the signal ratio in the repeat runs, not every such curve was filed as active; the % refers to the signal ratio); conditions: GR-bla HeLa, beta-lactamase reporter ratio, 18 h; activation: at 62.4 µM (top of the series) unless noted
How it was run: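 GR-bla HeLa cells (beta-lactamase reporter under glucocorticoid response element) were plated 4 h at 37 C/5% CO2, given compounds in DMSO, and incubated 18 h at 37 C. LiveBLAzer B/G FRET substrate was added for 2 h at room temperature, then fluorescence intensity read.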

[18] = target: Glucocorticoid receptor (Homo sapiens) (UniProt P04150); assay: qHTS assay to identify small molecule antagonists of the glucocorticoid receptor (GR) signaling pathway (AID 720692; active = well fitted inhibition curve with a large enough effect in the signal ratio in the repeat runs, not every such curve was filed as active; the % refers to the signal ratio)
How it was run: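 GR-bla HeLa cells (beta-lactamase reporter under glucocorticoid response element) were pre-plated 4 h at 37 C, treated with compounds plus 5 nM dexamethasone (final) for 18 h, then read by LiveBLAzer B/G FRET fluorescence after 2 h.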

[19] = qHTS assay to test for compound auto fluorescence at 535 nm (green) in HepG2 cells (AID 720675)
[20] = qHTS assay to test for compound auto fluorescence at 590 nm (red) in HepG2 cell free culture (AID 720684)
How it was run: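 Compound was pinned into wells holding MEM with 10% FBS and no cells, and red fluorescence was read at Ex/Em 540/590 nm. Signal is expressed as auto fluorescence equivalency relative to Rose Bengal sodium.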
% is set by controls: 0 for no effect and ±100 for the full control effect.

Sequence of Glucocorticoid receptor (Homo sapiens) (P04150 whole entry, looked up): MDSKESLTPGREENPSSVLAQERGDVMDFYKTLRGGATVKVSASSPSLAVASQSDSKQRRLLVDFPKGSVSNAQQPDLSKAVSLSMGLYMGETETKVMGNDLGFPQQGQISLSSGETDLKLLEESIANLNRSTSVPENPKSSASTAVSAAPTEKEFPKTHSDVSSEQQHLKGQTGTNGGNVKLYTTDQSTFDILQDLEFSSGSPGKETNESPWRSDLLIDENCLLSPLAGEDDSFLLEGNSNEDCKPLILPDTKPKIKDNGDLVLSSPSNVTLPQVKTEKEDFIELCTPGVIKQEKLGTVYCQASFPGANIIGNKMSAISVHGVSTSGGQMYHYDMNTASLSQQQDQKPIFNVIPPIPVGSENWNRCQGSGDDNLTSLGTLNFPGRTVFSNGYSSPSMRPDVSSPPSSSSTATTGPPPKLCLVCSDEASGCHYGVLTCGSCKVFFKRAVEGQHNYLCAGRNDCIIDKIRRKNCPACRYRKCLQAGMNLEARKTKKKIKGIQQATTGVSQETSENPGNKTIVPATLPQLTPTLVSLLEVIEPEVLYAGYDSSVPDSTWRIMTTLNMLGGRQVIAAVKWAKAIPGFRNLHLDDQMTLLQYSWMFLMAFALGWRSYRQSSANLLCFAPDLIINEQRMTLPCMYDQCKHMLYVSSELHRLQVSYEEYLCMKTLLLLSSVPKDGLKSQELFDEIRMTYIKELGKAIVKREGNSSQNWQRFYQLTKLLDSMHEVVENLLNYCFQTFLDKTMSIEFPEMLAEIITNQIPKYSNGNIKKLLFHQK

Nc1ccc(S(=O)(=O)Nc2ccccc2)cc1
inactive: Potency [1] | Potency [2] | Potency [3] | Potency [4] | Potency [5] | Potency [6] | Potency [7] | outcome [8] | Potency [9] | outcome [10] | outcome [11] | outcome [12] | Potency [13] | outcome [14] | Potency [15] | outcome [16] | Potency [17] | Potency [18]

C[N+]1(CC2COC(c3ccccc3)(C3CCCCC3)O2)CCCCC1 (stereo unspecified)
inactive: Potency [1] | Potency [2] | Potency [3] | Potency [4] | Potency [5] | Potency [6] | Potency [7] | Potency [19] | outcome [8] | Potency [9] | outcome [10] | outcome [11] | outcome [12] | Potency [13] | outcome [14] | outcome [16] | Potency [17]

C/C=C/C(=O)CC
inactive: activation [1] -0.927% [at 18 µM] | activation [2] 0.488% [at 17.9 µM] | activity change, negative = cytotoxicity [3] -24.4% [at 17.9 µM] | activity, negative = cytotoxicity [4] -7.15% [at 17.9 µM] | activity change, negative = cytotoxicity [5] 4.97% [at 17.9 µM] | ratio activity, negative = MMP loss [6] 2.87% [at 17.9 µM] | fluorescence, % of fluorescein control [19] 0.0122% [at 18.6 µM] | fluorescence, % of triamterene [8] -0.166% [at 18.6 µM] | fluorescence, % of fluorescent control [9] -0.535% [at 18.6 µM] | fluorescence, % of fluorescein [10] 0.0426% [at 18.6 µM] | fluorescence, % of fluorescent control [11] 0.0584% [at 18.6 µM] | activity change [12] 0.0169% [at 18.6 µM] | fluorescence, % of fluorescent control [13] -0.144% [at 18.6 µM] | fluorescence, % of Rose Bengal [20] 0.0791% [at 18.6 µM] | fluorescence, % of fluorescent control [14] -0.0097% [at 18.6 µM] | fluorescence, % of fluorescein control [15] -0.0146% [at 18.6 µM] | fluorescence, % of fluorescent control [16] -0.0002% [at 18.6 µM] | activation [17] -3.49% [at 15 µM] | Potency [18]

CCCCC(CC)COC(=O)CCCCCCCCC(=O)OCC(CC)CCCC (stereo unspecified)
inactive: Potency [1] | Potency [2] | Potency [3] | Potency [4] | Potency [5] | Potency [6] | Potency [19] | outcome [8] | Potency [9] | outcome [10] | outcome [11] | outcome [12] | Potency [13] | Potency [20] | outcome [14] | Potency [15] | Potency [17] | Potency [18]

COc1ccc(C)cc1[N+](=O)[O-]
inactive: Potency [1] | Potency [2] | Potency [3] | Potency [4] | Potency [5] | Potency [7] | Potency [19] | outcome [8] | Potency [9] | outcome [10] | outcome [11] | outcome [12] | Potency [13] | Potency [20] | outcome [14] | outcome [16] | Potency [17] | Potency [18]

Cc1cc(C(=O)O)ccc1[N+](=O)[O-]
inactive: Potency [1] | Potency [2] | Potency [3] | Potency [4] | Potency [5] | Potency [6] | Potency [7] | Potency [19] | outcome [8] | Potency [9] | outcome [10] | outcome [11] | outcome [12] | Potency [13] | outcome [14] | Potency [15] | outcome [16] | Potency [17]

O=C1c2ccccc2S(=O)(=O)N1CCCCN1CCN(c2ncccn2)CC1
inactive: Potency [1] | Potency [2] | Potency [3] | Potency [4] | Potency [5] | Potency [6] | Potency [19] | outcome [8] | Potency [9] | outcome [10] | outcome [11] | outcome [12] | Potency [13] | Potency [20] | outcome [14] | Potency [15] | outcome [16] | Potency [18]

From PubChem BioAssay (Tox21)
